# Screens deposited in PubChem BioAssay by several laboratories.
# The list is not random: actives were taken first. Their share in the collection is about 1.6%.
# EphB4 antag = EphB4-ephrin-B2 interaction antagonists, primary screen, biochemical, TNYL-RAW peptide probe, fluorescence polarization | Ephrin type-B receptor 4 (Homo sapiens), P54760 | EphB4 LBD / TNYL-RAW-Alexa532 peptide | inhibition, % at 7 µM | actives 0.15% (n = 97,000) | AID 720, 2007;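 active = inhibition above the screen-wide mean inhibition plus 3 SD, cut at about 15% in these data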;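 also: 0% = DMSO wells and 100% = excess unlabeled TNYL-RAW peptide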
# FAK inh = FAK kinase inhibitors, primary screen, biochemical; actives 0.84% (n = 97,000); biochemical FAK kinase activity assay; inhibition, %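 (tested at 7 µM)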;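 also: 0% = DMSO and 100% = reference compound high control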
# Smad3 inh = Smad3/FoxH1 peptide binding inhibitors, primary screen, biochemical, TR-FRET. Mothers against decapentaplegic homolog 3 (Homo sapiens), P84022. TR-FRET Smad3/Dy647-FoxH1 peptide binding, europium anti-His. inhibition, % at 25 µM. actives 0.29% (n = 88,000);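 active = compounds that reduce the energy-transfer binding signal between the protein and its labelled peptide by more than half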;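 also: 0% = Smad3 plus labelled peptide maximal FRET and 100% = peptide-only background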
# Plk1 PBD FP = Plk1 polo box domain binding inhibitors, primary screen, biochemical, fluorescence polarization; inhibition, %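 (tested at about 20 µM)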; AID 693, 2007; Plk1 PBD phosphopeptide binding; actives 0.13% (n = 97,000); in the data active = inhibition above about 34%, passing the limit was not always enough
# PLK1 inh = human PLK1 kinase inhibitors, primary screen, biochemical, TR-FRET | actives 0.53% (n = 97,000) | inhibition, % at 10 µM | recombinant PLK1 kinase, TR-FRET peptide phosphorylation | Serine/threonine-protein kinase PLK1 (Homo sapiens), P53350;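 active = inhibition of 50% or more in the single-concentration screen; inactive = inhibition below 50%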;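 also: 0% = DMSO max control and 100% = H-89 dihydrochloride min control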
# FAK inh conf = FAK kinase inhibitors, retest, confirmation, biochemical; shares compounds with FAK inh; FAK kinase biochemical inhibition assay; inhibition, % at 7 µM; actives 28% (n = 750); AID 794, 2007
# * hit, by the source's call; . = no result shown. Rule as the data show it, unless noted: active = inhibition above about 19%; inactive = the rest.
SMILES,EphB4 antag,FAK inh,Smad3 inh,Plk1 PBD FP,PLK1 inh,FAK inh conf
COc1cc(CNCc2ccccn2)ccc1OCc1ccc(Cl)cc1Cl,5.9,8.8,.,-6.9,-3.1,.
CN1c2ccccc2C(C)(C)C12C=Nc1c(ccc3ccccc13)O2 (stereo not drawn),1.0,32.2*,-1.7,6.5,-5.5,2.5
Cc1cccc(NC(=S)NNC(=O)CC(C)O)c1C (stereo not drawn),0.8,2.1,.,-18.3,-8.8,.
COC(=O)c1cc(OC)c(OC)cc1NC(=O)c1cc(-c2ccccc2)nc2ccccc12,-1.7,21.4*,.,4.5,-8.3,8.2
COc1cccc(NC(=O)C2CCCN(S(=O)(=O)c3cccc4nsnc34)C2)c1 (stereo not drawn),2.0,-1.7,.,12.5,-13.4,.
CC(C)NC(=O)c1ccc(C2SCC(=O)N2Cc2ccccc2)cc1 (stereo not drawn),-2.2,-1.5,0.4,7.6,-10.5,.
O=C(Nc1cccc(-c2nc3ccccc3[nH]2)c1)c1cccc(NC(=O)c2ccco2)c1,-5.1,71.0*,-5.3,-4.6,-17.6,61.7*
Cc1ccc(N2C(=O)[C@@H]3[C@H](C2=O)C2c4ccccc4C=CN2[C@@H]3C(=O)c2ccco2)cc1 (stereo partly drawn),10.8,32.2*,.,-4.1,-6.6,13.5
CCOC(=O)CNC(=O)c1sc2ncnc(N3CCc4ccccc4C3)c2c1C,0.1,42.4*,1.4,8.6,-5.0,33.5*
Cc1ccc(NC(=O)COc2ccc(/C=N/NC(=O)CSCc3ccccc3)cc2)cc1,-0.5,20.2*,.,11.3,-8.0,0.6
COc1ccc(S(=O)(=O)Nc2cc(Sc3ncn[nH]3)c(O)c3ccccc23)cc1,-4.1,45.5*,.,-14.3,-7.4,-1.9
CCOC(=O)c1c(N)sc2c(O)c(Br)ccc12,13.6,18.9*,-1.3,-11.4,9.2,0.6
COC(=O)Cc1ccc2c3ccccc3n(C)c2c1,1.4,41.3*,-6.1,0.7,-9.5,31.7*
Cn1c(=O)[nH]c(=O)c2c1nc(Br)n2CCCSc1nc2ccccc2o1,-8.5,18.8*,2.1,-16.2,-5.9,1.2
O=C1CCCC2=C1C(c1ccc(Cl)cc1)N1C(=O)CCSC1=N2 (stereo not drawn),2.3,1.4,5.0,9.5,-4.5,.
Cc1ccc(NCN2C(=O)C3CC=CCC3C2=O)cc1 (stereo not drawn),3.6,-1.5,23.7,16.4,-10.7,.
CCCSc1nc2c(cnn2-c2ccc(C)cc2)c(=O)[nH]1,0.6,22.7*,17.1,-4.6,-2.8,9.4
CCCc1cc(COC)c(C#N)c(=O)[nH]1,.,.,6.8,.,.,.
CCOC(=O)c1sc(C)c2c1NC1(CCCCCC1)NC2=O,0.8,68.3*,-8.4,-0.9,-0.5,1.0
Cc1ccnc2nc(C(=O)Nc3ccc4c(c3)OCO4)nn12,4.8,-0.1,.,0.3,-10.4,.
Cc1ccc2nc(C3CCN(S(=O)(=O)c4ccc5ccccc5c4)CC3)[nH]c2c1,-10.9,1.5,11.2,5.6,-0.7,.
O=C(O)C(F)(F)C(F)(F)C(F)(F)C(F)(F)C(=O)O,.,.,6.0,.,.,.
c1ccc(-c2ccc(-c3ccc(C4=NCCN4)cc3)o2)cc1,.,.,-2.6,.,.,.
O=c1oc(-c2ccc(Br)o2)nc2ccccc12,-3.1,35.2*,-0.4,16.0,-6.0,37.2*
O[C@@H]1[C@@H](OCc2ccccc2)OC[C@H](O)[C@H]1O,.,.,14.1,.,.,.
SMILES,EphB4 antag,FAK inh,Smad3 inh,Plk1 PBD FP,PLK1 inh,FAK inh conf
Cc1nn(Cc2ccc(C(=O)Nc3nccs3)cc2)c(C)c1Cl,6.7,21.8*,4.1,-7.2,-11.0,3.4
COc1ccc(CCNC(=O)COC(=O)c2ccco2)cc1OC,3.1,-7.4,-14.1,14.8,-4.7,.
COc1ccc(-c2nnc(Nc3nc4c(OC)cccc4s3)o2)c(OC)c1,.,.,-5.1,.,.,.
CN1CCc2nc3sc(C(=O)C45CC6CC(CC(C6)C4)C5)c(N)c3cc2C1,-4.0,51.0*,.,-16.6,-3.2,34.1*
Cc1ccc2nc(-c3ccc(NC(=O)CSc4ccccc4)cc3)[nH]c2c1,-0.4,31.7*,.,8.3,-6.5,12.5
Oc1cc(O)c2c(c1)O[C@H](c1ccc(O)c(O)c1)[C@@H](O)[C@@H]2c1c(O)cc(O)c2c1O[C@@H](c1ccc(O)c(O)c1)[C@H](O)C2,.,.,13.5,.,.,.
O=Cc1cn(-c2ccccc2)nc1-c1cc2cc(O)ccc2oc1=O,5.9,29.9*,.,-13.4,-5.8,13.8
O=C(/C=C/c1ccco1)NC(=S)NNC(=O)c1ccco1,-3.4,-2.7,4.0,11.9,-4.7,.
CS(=O)(=O)N(CC(=O)N1CCOCC1)Cc1ccccc1,1.0,34.5*,7.8,-12.6,-15.9,0.7
CN=Cc1nc(-c2ccccc2)oc1O,-5.2,2.3,-12.0,-0.7,-8.8,.
OCCSCc1cc(Cl)cc(Cl)c1O,.,.,0.3,.,.,.
Cn1c(C(=O)N2CCN(c3ccc(F)cc3)CC2)cc2c(=O)n(C)c3ccccc3c21,.,.,-1.6,.,.,.
CCOC(=O)c1ccc(NC(=S)NCCc2ccccc2)cc1,4.3,-2.3,.,-4.3,-10.5,.
O=C(c1ccco1)[C@@H]1[C@@H]2C(=O)N(c3ccccc3)C(=O)[C@@H]2C2c3ccccc3C=CN21 (stereo partly drawn),-4.1,19.2*,.,-10.5,-7.0,6.0
O=C(c1ccc(S(=O)(=O)Nc2ccc(F)cc2)cc1)N1CCN(C(=O)c2ccco2)CC1,-5.2,27.4*,7.0,-26.6,-23.8,-1.0
O=C1CCCC2=C1C(c1ccc(Cl)cc1)C1C(=O)c3ccccc3C1=N2 (stereo not drawn),1.4,23.2*,.,-10.2,-5.1,5.8
Cc1nc(CN2CCCCC2)c(O)c(=O)[nH]1,.,.,-1.2,.,.,.
CCCCOCCCNC(=O)/C=C/c1ccccc1Cl,-8.8,0.2,.,32.6,-7.7,.
CCC(C)(C)n1nnnc1C(c1ccc(C)cc1)N(Cc1ccco1)Cc1cccs1 (stereo not drawn),3.9,-1.7,-15.1,-1.5,-6.0,.
O=c1[nH]c(Nc2ccccc2)cc2ccccc12,0.0,38.2*,57.8*,9.2,-7.9,34.6*
CCc1nc(NCc2cccnc2)c2oc3ccccc3c2n1,-1.6,20.2*,-16.8,5.4,-0.3,5.4
O=[N+]([O-])c1cc(Br)c(O)c(/C=N/Nc2nnnn2-c2cccc3ccccc23)c1,9.2,4.4,.,-0.1,-5.8,.
NS(=O)(=O)c1ccc(NS(=O)(=O)c2ccc(NC(=O)c3ccc(-c4ccccc4)cc3)cc2)cc1,8.6,29.6*,.,-5.2,-13.2,14.2
Cc1ccccc1NC(=O)CSc1nnc(-c2ccco2)c(-c2ccco2)n1,3.7,15.2,5.8,-1.2,-6.7,.
